# Assay outcomes as filed in PubChem BioAssay.
# PLK1 PBD inh = Plk1 polo box domain binding inhibitors, primary screen, biochemical, fluorescence polarization. Serine/threonine-protein kinase PLK1 (Homo sapiens), P53350. Plk1 PBD phosphopeptide binding. inhibition, %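 (tested at about 20 µM)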. 97,000 tested, 0.13% active; in the data active = inhibition above about 34%, passing the limit was not always enough
# Target sequence (P53350 whole entry, looked up, the tested form may be a part): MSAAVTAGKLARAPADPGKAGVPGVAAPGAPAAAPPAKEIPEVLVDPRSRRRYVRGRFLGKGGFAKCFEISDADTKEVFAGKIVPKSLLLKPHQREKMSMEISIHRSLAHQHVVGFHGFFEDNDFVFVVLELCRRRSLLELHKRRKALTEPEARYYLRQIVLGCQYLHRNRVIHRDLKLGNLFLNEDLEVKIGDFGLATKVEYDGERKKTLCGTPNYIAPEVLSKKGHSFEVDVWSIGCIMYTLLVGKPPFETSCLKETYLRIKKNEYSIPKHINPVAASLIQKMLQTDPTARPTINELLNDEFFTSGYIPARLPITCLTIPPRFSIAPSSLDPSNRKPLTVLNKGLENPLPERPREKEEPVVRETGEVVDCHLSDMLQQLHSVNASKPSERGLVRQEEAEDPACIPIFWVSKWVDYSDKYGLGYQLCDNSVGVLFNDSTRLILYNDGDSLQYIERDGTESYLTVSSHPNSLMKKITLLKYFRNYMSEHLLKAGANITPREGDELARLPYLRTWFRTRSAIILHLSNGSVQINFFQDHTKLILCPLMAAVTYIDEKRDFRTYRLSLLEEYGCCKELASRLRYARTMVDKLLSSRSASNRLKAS
# CYP2C9 act = human CYP2C9 activators, primary screen, biochemical, luminescence; Cytochrome P450 2C9 (Homo sapiens), P11712; recombinant CYP2C9, luciferin-H conversion; active compounds read high; factor 1 = untreated enzyme, 0 = blocked; activation factor at 5 µM; 96,000 tested, 1.4% active; AID 1024, 2008;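 active = activation factor of 2 or more for CYP2C9 at a 5 µM dose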
# CYP2C19 inhib = blockers of cytochrome P450 2C19 activity – biochemical, luminescence, ADME assay, primary screen | AID 778, 2007 | CYP2C19 Supersomes, luciferin-H EGE luminescence, 30 min | inhibition, % at 5 µM | P33261 | 96,000 tested, 21% active;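 active = CYP2C19 inhibition above a set limit at 5 µM in the primary screen, cut at about 50% in these data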
# PLK1 inh = human PLK1 kinase inhibitors, primary screen, biochemical, TR-FRET; AID 619, 2007; Serine/threonine-protein kinase PLK1 (Homo sapiens), P53350; inhibition, % at 10 µM; 97,000 tested, 0.53% active; recombinant PLK1 kinase, TR-FRET peptide phosphorylation;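 active = inhibition of 50% or more in the single-concentration screen; inactive = inhibition below 50%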
# CYP2C9 inhib = blockers of cytochrome P450 2C9 activity – biochemical, luminescence, ADME assay, primary screen; P11712; AID 777, 2007; inhibition, % at 5 µM; 96,000 tested, 20% active; CYP2C9 Supersomes, luciferin-H conversion;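 active = blocking of liver enzyme CYP2C9 beyond about 50% at 5 µM, limit read from the data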
# CYP2C19 act = human CYP2C19 activators, primary screen, biochemical, luminescence; recombinant CYP2C19, luciferin-H EGE luminescence; active compounds read high; 0 = fully inhibited enzyme, 1 = untreated enzyme; activation factor at 5 µM; 96,000 tested, under 10 active;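 active = activation factor of at least 2 at 5 µM in the primary screen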
# A number is an active result; - = inactive; . = no result given. Hits are enriched below; roughly 28% of the tested compounds scored in any of these assays.
SMILES,PLK1 PBD inh,CYP2C9 act,CYP2C19 inhib,PLK1 inh,CYP2C9 inhib,CYP2C19 act
COc1cc(S(=O)(=O)NC2CCCCC2C)ccc1Cl (stereo not drawn),-,-,97,-,-,-
COc1cc2c(cc1NC(=O)c1ccncc1)oc1ccccc12,-,-,58,-,91,-
Cc1cccc(C)c1NC(=O)CSc1nnc(-c2ccco2)c(-c2ccco2)n1,-,-,-,-,-,-
O=C(Cc1ccccc1)NC1CCN(S(=O)(=O)c2cccc(F)c2)CC1,-,-,73,-,-,-
Fc1ccc(C2CC(c3ccco3)n3ncnc3N2)cc1 (stereo not drawn),-,.,.,-,.,.
CCCCn1c(CCNC(=O)c2cccs2)nc2ccccc21,-,-,63,-,-,-
O=C(Nc1ccc2c(c1)oc1ccccc12)C1CC1,-,-,-,-,-,-
COc1ccccc1Nc1nc(C2(C)CCC(=O)O2)cs1 (stereo not drawn),-,-,81,-,-,-
CCc1nnc(NC(=O)CSc2nccn2-c2cccc(C)c2)s1,-,-,-,-,-,-
COc1ccccc1NC(=S)NNC(=O)c1ccc(O)cc1,-,-,-,-,-,-
COc1ccc(-n2c(N)c(C(=O)NCc3ccco3)c3nc4ccccc4nc32)c(OC)c1,-,-,-,-,-,-
COc1cc(/C=C/C(=O)c2ccc(Cl)s2)cc(OC)c1O,-,-,50.1,-,-,-
Cc1ccccc1N(C(=O)Cn1nnc(-c2cccs2)n1)C(C(=O)NCCC(C)C)c1ccco1 (stereo not drawn),-,-,60,-,84,-
CCOc1ccc(C)cc1S(=O)(=O)N1CCCCC1,-,-,66,-,-,-
Cc1coc2c1c(C)cc1oc(=O)c(Cc3ccccc3)c(C)c12,-,-,53,-,-,-
Cc1ccc(OCC(=O)NCc2ccccn2)c(Br)c1,-,-,61,-,-,-
c1ccc(CSc2nnc(SCc3ccccn3)s2)nc1,-,-,-,-,-,-
O=C(Nc1nncs1)Oc1ccccc1,-,-,-,-,-,-
C#CC(C)(C)NC(=O)c1ccccc1OC,.,2.4,-,.,-,-
Cc1cc(C)c2c(c1)NC(=O)C2(O)CC(=O)c1cccs1 (stereo not drawn),-,-,54,-,-,-
O=C1C2C3C=CC(C3)C2C(=O)N1c1n[nH]c(-c2ccccc2)n1 (stereo not drawn),-,-,-,-,-,-
CCOC(=O)c1cc2sccc2n1CC(=O)N1CCCc2ccccc21,-,-,98,-,94,-
CCOc1ccc(CCNC(=O)C(O)c2ccccc2)cc1 (stereo not drawn),-,-,-,-,57,-
N#Cc1c(N2CCCC2)nc(N)c2c(N)nc(N3CCCC3)cc12,.,-,-,.,61,-
Cc1cc2c(=O)n(CC(=O)N3CCN(c4ccc(F)cc4)CC3)cnc2s1,-,-,-,-,-,-
SMILES,PLK1 PBD inh,CYP2C9 act,CYP2C19 inhib,PLK1 inh,CYP2C9 inhib,CYP2C19 act
COc1ccc(C(=O)c2ccccc2Cl)cc1,-,2.5,81,-,-,-
CC(C)(C)NS(=O)(=O)c1ccc(CCC(=O)N2CCOCC2)cc1,-,-,-,-,-,-
Cc1nn(C)cc1CNC(=O)Nc1cccc(Cl)c1,-,-,-,-,-,-
CCOc1cc(S(=O)(=O)N2CCCC2)ccc1Cl,-,-,51,-,-,-
CSc1cccc(NC(=O)COc2cccc3ccccc23)c1,-,2.2,-,-,-,-
Cc1nnc(SCC(=O)N2c3ccccc3CC2C)s1 (stereo not drawn),-,-,69.4,-,-,-
COc1ccc(S(=O)(=O)Nc2cc3c4c(oc3c3ccccc23)CCCC4=O)cc1,-,-,-,-,82.5,-
Cc1cc(-c2ccccc2)nc(SCC(=O)c2cccc([N+](=O)[O-])c2)n1,-,-,-,-,68.1,-
CCNC(=O)Cc1ccc(NS(=O)(=O)c2ccc(F)cc2)cc1,-,-,-,-,53,-
CCSc1nc2c(c(=O)n1-c1ccc(F)cc1)SCC2,-,.,.,-,.,.
COc1ccc(NC2=C(C(C)=O)C(c3ccc(OC)c(OC)c3)C(C(C)=O)C(C)(O)C2)cc1 (stereo not drawn),-,.,.,-,.,.
C#CCn1c(S(=O)(=O)Cc2ccc(OC)cc2)nc(-c2ccccc2)c1-c1ccccc1,-,-,64.3,-,81.5,-
CC(C)Cn1c(CNC(=O)c2ccccc2)nc2ccccc21,-,-,72,-,-,-
Cc1ccc2nc(C3CCN(S(=O)(=O)c4ccc5ccccc5c4)CC3)[nH]c2c1,-,3,-,-,-,-
CN(C1CCCCC1)S(=O)(=O)c1ccc2c(c1)c(=O)c(C(=O)NCCN1CCCC1)cn2C,-,-,-,62,-,-
COc1ccc(C)cc1NC(=O)COC(=O)c1c(C)noc1C,-,-,-,-,-,-
CC(C)=CC1C=C(C)C(C)C2C(=O)NNC(=O)C12 (stereo not drawn),-,-,51,-,-,-
FC(F)(F)c1cccc(-n2cccc2/C=N/n2cnnc2)c1,-,-,-,-,-,-
CCOc1cc(S(=O)(=O)n2c(C)nc3ccccc32)ccc1F,-,-,99.0,-,85.6,-
NC(=O)CC(O)c1cccc(Cl)c1 (stereo not drawn),.,-,-,.,-,-
COc1cccc(N2C(=O)C3ON(c4ccccc4)C(c4cccs4)C3C2=O)c1 (stereo not drawn),-,-,-,-,-,-
COc1ccc(C(=O)OCCN2CCOCC2)cc1,-,.,.,-,.,.
N#CC(c1nc2ccccc2nc1N1CCCC1)S(=O)(=O)c1cccs1 (stereo not drawn),-,-,-,-,75,-
O=C(OCCN1CCOCC1)c1cccs1,-,-,-,-,-,-
CCOCCn1c(SCc2cccc(C)c2)nc2c1c(=O)[nH]c(=O)n2C,-,-,-,-,-,-
SMILES,PLK1 PBD inh,CYP2C9 act,CYP2C19 inhib,PLK1 inh,CYP2C9 inhib,CYP2C19 act
O=C(NCCN1CCN(Cc2ccccc2Cl)CC1)Nc1ccccc1,-,-,-,-,-,-
COc1ccc(-c2cnnn2-c2ccc(N)cc2)cc1OC,-,.,.,-,.,.
COc1cccc(-c2cc(N)nn2C(=O)Nc2ccc(Cl)cc2)c1,-,-,-,-,-,-
Cc1ccc(Cl)cc1N1CCN(S(=O)(=O)c2cccc(S(=O)(=O)N3CCCC3)c2)CC1,.,-,64,.,87,-
CC(C)(NC(=O)N1CCCC1)c1cccc(C(C)(C)NC(=O)N2CCCC2)c1,-,-,-,-,-,-
Cc1ccc2oc(=O)c3cnn(CC(=O)N4CCN(c5ccccc5)CC4)c3c2c1,-,-,-,-,-,-
Cn1cnnc1SCC(=O)Nc1sc2c(c1C#N)CCCCC2,-,.,.,-,.,.
COc1ccc(OC)c(/C=C/C(=O)c2ccc(Cl)cc2)c1,-,-,-,-,-,-
Nn1cnnc1SCC(=O)Nc1ccc2c(c1)OCCO2,-,-,-,-,-,-
COc1ccc(-c2nnn(CC(=O)OC3CCCCC3)n2)cc1OC,-,-,-,-,-,-
